Assay results as given in PubChem BioAssay AID430 (Sanford-Burnham Center for Chemical Genomics, 2006).
Among all 63,000 compounds or so, about 1,100 (1.7%) were called active. Cut-off read from the data, not from the text of the source: active = cytotoxicity above about 50%; inactive = the rest. What follows is part of a selection rich in actives, with near analogues and random picks from the rest. Results with a measured potency or affinity are listed apart.

Test: HPDE-C7 pancreatic duct cell viability loss – fluorescence, HTS (AID 430);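 note: cells exposed to compound for 48 hours before viability readout; 0% = vehicle and 100% = reference cytotoxic drug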
Conditions: HPDE-C7 pancreatic duct cells viability, at 10 µM, active compounds read high
For `CN(C)C=C1C(=O)c2ccccc2C1=O`, the cytotoxicity was 29.6% (inactive).
For `COc1ccc(S(=O)(=O)N(C)CC(=O)O)c2ccccc12`, the cytotoxicity was 1.2% (inactive).
For `COc1ccc2nc(NC(=O)Cc3ccc(OC)c(S(=O)(=O)N4CCOCC4)c3)sc2c1`, the cytotoxicity was 13.1% (inactive).
For `O=C(OCC(=O)N(C1CCCCC1)C1CCCCC1)c1ccncc1`, the cytotoxicity was 4.3% (inactive).
For `O=C(c1ccc2ccccc2c1)N1CCN(c2ccc(O)cc2)CC1`, the cytotoxicity was 50.3% (active).
In the case of `CC(NC(=O)NCC1CCCO1)(C(F)(F)F)C(F)(F)F` (stereo unspecified), the cytotoxicity is reported as -16% (inactive).
In the case of `Cc1cccc(C(C)(C)C)c1OCCn1ccnc1`, the cytotoxicity is reported as 8.6% (inactive).
With `COc1cccc(C2=CC(c3ccc(OC)c(OC)c3OC)n3nnnc3N2)c1` (stereo unspecified) the cytotoxicity was -3.9% (inactive).
With `CCc1ccc2c(COn3nnc4ccc(S(=O)(=O)N(C)C)cc43)cc(=O)oc2c1` the cytotoxicity was 59.1% (active).
In the case of `COc1cccc(C2C=C(c3ccc(Br)s3)Nc3ncnn32)c1OC` (stereo unspecified), the cytotoxicity is reported as -9.3% (inactive).
With `Fc1ccc(C2=Nn3c(nnc3-c3n[nH]c4c3CCC4)SC2)cc1` the cytotoxicity was 0.5% (inactive).
In the case of `CN(C)C(=O)N1CCN(C(=O)c2ccccc2Sc2ccccc2C#N)CC1`, the cytotoxicity is reported as -6.6% (inactive).
In the case of `Cc1nc2sc(C(c3ccccc3)N3CCN(CCO)CC3)c(O)n2n1` (stereo unspecified), the cytotoxicity is reported as -1.3% (inactive).
In the case of `O=C(NC1CCCCC1)c1ccc(S(=O)(=O)NCc2ccco2)cc1`, the cytotoxicity is reported as -1.9% (inactive).
With `CCC(c1nnnn1C1CCCC1)N(Cc1cccs1)Cc1cc2cc(C)ccc2[nH]c1=O` (stereo unspecified) the cytotoxicity was 56.4% (active).
In the case of `Cc1cccnc1NCC(O)COc1ccccc1` (stereo unspecified), the cytotoxicity is reported as -2.3% (inactive).
In the case of `COC(=O)c1ccc(CSc2ncnc3c2nnn3-c2ccc(OC)cc2)o1`, the cytotoxicity is reported as -1% (inactive).
With `CCOc1ccc(-c2noc(-c3cccnc3)n2)cc1OC` the cytotoxicity was 0.1% (inactive).
In the case of `CCOc1ccc(CCNC(=O)CCN2C(=O)COc3ccccc32)cc1OCC`, the cytotoxicity is reported as -19.6% (inactive).
With `CCOC(=O)c1ccc(NC(=O)Cn2nnc3ccccc32)cc1` the cytotoxicity was 3.7% (inactive).
For `C=CCNc1oc(Cc2cccc3ccccc23)nc1C#N`, the cytotoxicity was -12% (inactive).
For `CSc1cccc(NC(=O)CSc2nc3ccccc3o2)c1`, the cytotoxicity was -17.5% (inactive).
In the case of `CCn1c(SCC(=O)N2CCN(c3ccc(Cl)cc3)CC2)nc2ccccc2c1=O`, the cytotoxicity is reported as 2.2% (inactive).
With `O=C(Cc1ccc(Cl)cc1)NCCN1CCCC1` the cytotoxicity was 1.5% (inactive).
In the case of `CN(C)C(=O)c1nc(C#N)c(N(C)C)o1`, the cytotoxicity is reported as 8.3% (inactive).
In the case of `N#Cc1cc2sc3nnc(-c4ccncc4)n3c2cc1C#N`, the cytotoxicity is reported as -14.9% (inactive).
For `COc1cccc(C(=O)Nc2nnc(-c3cccs3)o2)c1`, the cytotoxicity was 22% (inactive).
For `COc1cccc(S(=O)(=O)Nc2cccnc2)c1`, the cytotoxicity was -10.8% (inactive).
For `CCOC(=O)c1[nH]c(C)c(C(=O)Nc2ccccc2F)c1C`, the cytotoxicity was 43.6% (inactive).
In the case of `Cc1[nH]n2c(=O)cc(C(C)(C)C)nc2c1-c1ccccc1`, the cytotoxicity is reported as 76.6% (active).
In the case of `CC(=O)NC(Cc1c[nH]c2ccccc12)C(=O)N1CCc2ccccc2C1` (stereo unspecified), the cytotoxicity is reported as 4.8% (inactive).
For `Fc1cccc2sc(Nc3nnc(-c4ccccc4)o3)nc12`, the cytotoxicity was 53.3% (active).
With `COCCNc1ncnc2c1cnn2Cc1ccc(Cl)cc1` the cytotoxicity was 31.2% (inactive).
In the case of `CCSC1=C(C#N)C(c2ccccc2OC)CC(=O)N1` (stereo unspecified), the cytotoxicity is reported as -4.8% (inactive).
In the case of `O=C(Cn1c(=O)n(-c2cccc(Cl)c2)c(=O)n1CC(=O)N1CCCCC1)N1CCCCC1`, the cytotoxicity is reported as 1% (inactive).
With `CCOC(=O)/C=C(\C)Sc1cc(=O)oc2ccccc12` the cytotoxicity was 78.4% (active).
With `COc1ccccc1-n1c(SCC(=O)N2CCCCC2)nc2cccnc21` the cytotoxicity was -11.8% (inactive).
With `O=C(NCCc1cccc(Cl)c1)c1cccnc1` the cytotoxicity was -6% (inactive).
In the case of `Cc1cc2c(cc1C)NC(CC(=O)NCc1ccccc1)C(=O)N2` (stereo unspecified), the cytotoxicity is reported as 1.1% (inactive).
With `COc1ccc(N2CC(O)=C(c3nc4ccccc4s3)C2=N)cc1` the cytotoxicity was 5.8% (inactive).
In the case of `COc1ccc(OC)c(C2C(C#N)=C(N)Oc3cc(N)ccc32)c1` (stereo unspecified), the cytotoxicity is reported as -0.7% (inactive).
With `CC(=O)N1CCN(C(=O)COc2ccc(Br)cc2)CC1` the cytotoxicity was 4.1% (inactive).
With `FC(F)(F)c1cc(-c2ccco2)nc(NCc2ccccc2)n1` the cytotoxicity was 9.1% (inactive).
With `Cc1nc(CNS(=O)(=O)c2ccc3c(c2)OCCO3)cs1` the cytotoxicity was -11.4% (inactive).
With `CCn1c(SCC(=O)Nc2ccc3c(c2)OCO3)nc2c1c(=O)n(C)c(=O)n2C` the cytotoxicity was -19.3% (inactive).
With `Cc1nnc(Sc2nc(Sc3nnc(C)s3)nc(N3CCN(C)CC3)n2)s1` the cytotoxicity was 81.3% (active).
With `CCn1[nH]c(=O)c(=Nc2c(C)n(C)n(-c3ccccc3)c2=O)cc1-c1ccc(Cl)cc1` the cytotoxicity was -9.8% (inactive).
For `CCOc1ccc(C2C(C(=O)c3ccco3)=C(O)C(=O)N2Cc2cccnc2)cc1OC` (stereo unspecified), the cytotoxicity was 7.1% (inactive).
With `CCOc1ccc(N2C(=O)c3ccc(C(=O)OCc4c(C)noc4C)cc3C2=O)cc1` the cytotoxicity was -3.6% (inactive).
With `OCCSc1nc(-c2cccnc2)nc2ccccc12` the cytotoxicity was 5.1% (inactive).
For `O=C(O)CC1C(=O)NCCN1C/C=C/c1ccccc1` (stereo unspecified), the cytotoxicity was -5.3% (inactive).
With `COc1cccc(OCc2nc3ccccc3[nH]2)c1` the cytotoxicity was -1.9% (inactive).
In the case of `CCCCN(CC)S(=O)(=O)c1ccc(C(=O)Nc2nnc(COC)o2)cc1`, the cytotoxicity is reported as 17.5% (inactive).
In the case of `Cc1cnc(NC(=O)c2c(O)c3cccc4c3n(c2=O)CCC4)s1`, the cytotoxicity is reported as 52.2% (active).
In the case of `CC(C)OC(=O)c1cn(-c2ccccc2)nc1-c1ccco1`, the cytotoxicity is reported as 4.8% (inactive).
With `COc1ccc(CNC(=O)C(C#N)c2nc3ccccc3nc2N2CCCC2)cc1` (stereo unspecified) the cytotoxicity was -15.8% (inactive).
For `CSc1nc(C2CC2)cc(-c2cccs2)c1C#N`, the cytotoxicity was 63.4% (active).
For `COc1ccccc1NCCC(=O)OCC(=O)Nc1ccc(Cl)cn1`, the cytotoxicity was 10.3% (inactive).
With `CCOc1ccccc1NC(=O)CN(c1cc(C)cc(C)c1)S(=O)(=O)c1c(C)noc1C` the cytotoxicity was 6.7% (inactive).
In the case of `Cc1cccc2cc(COC(=O)c3cccnc3)c(=O)[nH]c12`, the cytotoxicity is reported as 8.9% (inactive).
For `Cc1nc(N2CCN(C(=O)c3ccco3)CC2)c2c3c(sc2n1)CCC3`, the cytotoxicity was 8.5% (inactive).
For `Cc1nc2ccccc2c(=O)n1/N=C/c1ccc(O)cc1`, the cytotoxicity was 33.8% (inactive).
For `Cc1ccc2oc(-c3ccc(NC(=O)c4ccc5c(c4)OCO5)cc3)nc2c1`, the cytotoxicity was 71.1% (active).
With `COc1ccc2c(c1)C=CC1(O2)N(CCO)c2ccccc2C1(C)C` (stereo unspecified) the cytotoxicity was 32.6% (inactive).
In the case of `C(=C\c1ccccc1)/CSc1nnc(-c2cnccn2)n1Cc1ccco1`, the cytotoxicity is reported as -10.9% (inactive).
In the case of `CC1Cc2ccccc2N1C(=O)CSc1ncccc1C(=O)O` (stereo unspecified), the cytotoxicity is reported as -4.3% (inactive).
